Assay results from PubChem BioAssay (NCATS).
Records with an inconclusive call do not appear. Unless noted, the call rests on the fitted dose curve; in most records, active means well fitted curve in either direction with a large enough effect (not every such curve was filed as active); inconclusive means small, poorly fitted or top-dose-only effect, or another doubt; inactive means flat fitted curve, though single readings scatter.

Experiments:
[1] = AP1 Signaling Pathway (AID 357); settings: ME-180 AP-1-bla reporter, EGF-induced, beta-lactamase ratio, 5 h; at 17.2 µM (top of the series) unless noted;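 further: ME-180 reporter cells stimulated with EGF at its EC50 level; on the % scale 0 is the no-effect control and ±100 the full control effect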
Method in brief: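 AP-1-bla ME-180 cells, Opti-MEM + 0.5% dialyzed FBS, plated overnight 37 °C. Cpd titration + EC50 EGF, 5 h 37 °C. CCF4 2.5 h RT; ex 405, em 460/530 ratio → %activity, AC50.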

[2] = NFAT Signaling Pathway (AID 444); settings: Jurkat NFAT-bla M1, carbachol, beta-lactamase ratio, 5 h; at 17.2 µM (top of the series) unless noted;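 further: carbachol stimulus at about its EC50 of 1 µM final; on the % scale 0 is the no-effect control and ±100 the full control effect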
Method in brief: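 Jurkat cells carrying an NFAT-driven β-lactamase reporter and co-transfected muscarinic M1 receptor were treated with compound plus carbachol (1 uM final, an EC50 level) for 5 h at 37 °C. CCF4 loading followed for 1 h at RT; 460/530 nm ratio gave %activity.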

[3] = Stat Signaling Pathway (AID 446); settings: ME-180 (cervical carcinoma) SIE beta-lactamase reporter, IL-6 stimulated, 5 h; at 17.2 µM (top of the series) unless noted;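 further: ME-180 cervical cancer cells given 40 pM IL-6 alongside compound; SIE-controlled beta-lactamase reporter measured as 460/530 nm FRET emission ratio; on the % scale 0 is the no-effect control and ±100 the full control effect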
Method in brief: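 Normalization used AC90 stimulation (300 pM IL-6) and AC90 inhibition (125 nM pan-JAK inhibitor at 40 pM IL-6). The underlying signal is SIE-driven beta-lactamase in ME-180 cells after 5 h IL-6 exposure with compound.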

[4] = biological target: Glucocorticoid receptor (Homo sapiens) (UniProt P04150); test: GR-GFP Redistribution (AID 450;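 active means compounds whose dose series gives a full or clear partial fitted curve of increased nuclear translocation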; further: potency means the concentration at half of the fitted maximal effect)
Glucocorticoid receptor (Homo sapiens), sequence (P04150 whole entry, looked up): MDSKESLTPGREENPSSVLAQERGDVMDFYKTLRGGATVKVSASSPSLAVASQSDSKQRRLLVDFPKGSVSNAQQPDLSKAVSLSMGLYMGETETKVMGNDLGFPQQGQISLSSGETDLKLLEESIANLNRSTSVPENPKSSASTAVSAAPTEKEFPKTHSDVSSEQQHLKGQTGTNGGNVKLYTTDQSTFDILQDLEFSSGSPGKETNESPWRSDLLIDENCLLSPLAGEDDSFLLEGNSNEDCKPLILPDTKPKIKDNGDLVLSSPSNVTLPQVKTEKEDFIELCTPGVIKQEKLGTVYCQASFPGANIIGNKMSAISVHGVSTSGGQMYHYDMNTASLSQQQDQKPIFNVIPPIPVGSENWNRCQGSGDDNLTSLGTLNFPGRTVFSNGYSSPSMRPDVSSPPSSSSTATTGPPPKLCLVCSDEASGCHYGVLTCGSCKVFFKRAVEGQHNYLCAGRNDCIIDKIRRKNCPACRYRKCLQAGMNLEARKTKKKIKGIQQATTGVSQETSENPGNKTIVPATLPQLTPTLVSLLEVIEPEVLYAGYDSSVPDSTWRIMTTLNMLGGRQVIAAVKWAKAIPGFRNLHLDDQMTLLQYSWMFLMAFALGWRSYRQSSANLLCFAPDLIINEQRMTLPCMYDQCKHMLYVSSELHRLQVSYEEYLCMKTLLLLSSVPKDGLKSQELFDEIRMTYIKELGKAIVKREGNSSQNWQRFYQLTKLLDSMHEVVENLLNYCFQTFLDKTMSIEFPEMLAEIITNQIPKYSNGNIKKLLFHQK

CC(=O)c1cc2c(=O)c3ccccc3oc2nc1C
inactive: activity change, negative = inhibition [1] -1.73% | activity change, negative = inhibition [2] -16.9% | activity, negative = inhibition [3] 7.33% | Potency [4] > 20.6 µM

COc1ccccc1NC(=O)c1c(C)cc(=O)oc1C
inactive: activity change, negative = inhibition [1] 13% | activity change, negative = inhibition [2] 12.5% | activity, negative = inhibition [3] 0.453% | Potency [4] > 20.6 µM

O=C1C(=O)N(Cc2cccnc2)C(c2ccccn2)/C1=C(/O)c1ccc(F)cc1 (stereo not given)
inactive: activity change, negative = inhibition [1] 10.7% | activity change, negative = inhibition [2] 3.79% | activity, negative = inhibition [3] 0.323% | Potency [4] > 20.6 µM

Cc1ccc2[nH]c(CCN(C)C)c(CC#N)c2c1
inactive: activity change, negative = inhibition [1] 12.9% | activity change, negative = inhibition [2] 8.6% | activity, negative = inhibition [3] 5.44% | Potency [4] > 20.6 µM

c1ccc(CSc2nnc(SCc3ccccn3)s2)nc1
inactive: activity change, negative = inhibition [1] -9.4% | activity change, negative = inhibition [2] 3.91% | activity, negative = inhibition [3] -4.62% | Potency [4] > 20.6 µM

NC(=O)c1cc(-c2ccccc2)nc(Oc2ccccc2)n1
inactive: activity change, negative = inhibition [1] -14.4% | activity change, negative = inhibition [2] -25.9% | activity, negative = inhibition [3] -5.87% | Potency [4] > 20.6 µM

O=C1C(=O)N(CCCn2ccnc2)C(c2ccccn2)/C1=C(/O)c1ccccc1 (stereo not given)
inactive: activity change, negative = inhibition [1] 15.8% | activity change, negative = inhibition [2] 6.66% | activity, negative = inhibition [3] -2.92% | Potency [4] > 20.6 µM

CC1(C)CC(=O)C2=C(C1)N(CC1CCCO1)C(=O)C2(O)C(F)(F)F (stereo not given)
inactive: activity change, negative = inhibition [1] 4.53% | activity change, negative = inhibition [2] 0.206% | activity, negative = inhibition [3] 5.45% | Potency [4] > 20.6 µM

COc1ccccc1C(=O)Nc1cc(Cl)ccc1O
inactive: activity change, negative = inhibition [1] -12.2% | activity change, negative = inhibition [2] -2.92% | activity, negative = inhibition [3] -4.42% | Potency [4] > 20.6 µM

CCOC(=O)c1[nH]c2ccc(Br)cc2c1NC(=O)CCN1CCN(C(=O)OCC)CC1
inactive: activity change, negative = inhibition [1] -25% | activity change, negative = inhibition [2] -25.7% | activity, negative = inhibition [3] -26.2% | Potency [4] > 20.6 µM

COc1ccc(C2C(C#N)=C(C)NC3=C2C(=O)c2ccccc23)cc1 (stereo not given)
inactive: activity change, negative = inhibition [1] -6.13% | activity change, negative = inhibition [2] -27.8% | activity, negative = inhibition [3] -7.06% | Potency [4] > 20.6 µM

CCOP(=O)(c1ccccc1)C1(C#N)CCCC1 (stereo not given)
inactive: activity change, negative = inhibition [1] 8.95% | activity change, negative = inhibition [2] 7.44% | activity, negative = inhibition [3] 7.92% | Potency [4] > 20.6 µM

Cn1nnnc1-c1cc(Br)ccc1NC(=O)c1ccccc1
inactive: activity change, negative = inhibition [1] 28.6% | activity change, negative = inhibition [2] -1.05% | activity, negative = inhibition [3] 24.3% | Potency [4] > 20.6 µM

COc1ccc(-c2ncncc2-c2csc(C)n2)c(O)c1
inactive: activity change, negative = inhibition [1] 2.87% | activity change, negative = inhibition [2] -5.52% | activity, negative = inhibition [3] 0.893% | Potency [4] > 20.6 µM

COc1cc(OC)cc(C(=O)N2CCC(N3CCN(c4ccccc4)CC3)CC2)c1
inactive: activity change, negative = inhibition [1] 5.25% | activity change, negative = inhibition [2] -4.18% | activity, negative = inhibition [3] 4.25% | Potency [4] > 20.6 µM

COCCOCCOCCC(=O)NC1CC2CCC1(C)C2(C)C (stereo not given)
inactive: activity change, negative = inhibition [1] 13.7% | activity change, negative = inhibition [2] 0.73% | activity, negative = inhibition [3] -0.452% | Potency [4] > 20.6 µM

Cc1ccc2[nH]c3c(NCCN4CCOCC4)ncnc3c2c1
inactive: activity change, negative = inhibition [1] -6.77% | activity change, negative = inhibition [2] 7.47% | activity, negative = inhibition [3] 0.396% | Potency [4] > 20.6 µM

CCOC(=O)c1cnn2c1[nH]c(=O)c1ccccc12
inactive: activity change, negative = inhibition [1] -8.34% | activity change, negative = inhibition [2] 9.32% | activity, negative = inhibition [3] 9.94% | Potency [4] > 20.6 µM

CCOC(=O)c1ccccc1OCc1cc(/C=N/n2cncn2)ccc1OC
inactive: activity change, negative = inhibition [1] -21.7% | activity change, negative = inhibition [2] 8.94% | activity, negative = inhibition [3] -6.04% | Potency [4] > 20.6 µM

CC1=CC=CN2CC(O)CN=C12 (stereo not given)
inactive: activity change, negative = inhibition [1] 3.58% | activity change, negative = inhibition [2] -0.121% | activity, negative = inhibition [3] 3.52% | Potency [4] > 20.6 µM

COc1ccc(C(=O)NCC(=O)n2nc(C)cc2C)cc1OC
inactive: activity change, negative = inhibition [1] 6.38% | activity change, negative = inhibition [2] -1.54% | activity, negative = inhibition [3] 16.4% | Potency [4] > 20.6 µM

COC(=O)[C@@H](N)Cc1ccc(O)cc1
inactive: activity change, negative = inhibition [1] -11% | activity change, negative = inhibition [2] -26% | activity, negative = inhibition [3] -6.81% | Potency [4] > 20.6 µM

O=C1C=C(O)CC(c2ccco2)C1 (stereo not given)
inactive: activity change, negative = inhibition [1] 10.5% | activity change, negative = inhibition [2] -7.18% | activity, negative = inhibition [3] 3.18% | Potency [4] > 20.6 µM

Cc1ccc2cc(CNC(C)(C)C)c(=O)[nH]c2c1
inactive: activity change, negative = inhibition [1] 2.11% | activity change, negative = inhibition [2] -5.21% | activity, negative = inhibition [3] -2.54% | Potency [4] > 20.6 µM

C=CCOc1ccc(C2/C(=C(\O)c3ccc(F)cc3)C(=O)C(=O)N2CCCN(C)C)cc1 (stereo not given)
inactive: activity change, negative = inhibition [1] 4.74% | activity change, negative = inhibition [2] -5.15% | activity, negative = inhibition [3] 17% | Potency [4] > 20.6 µM
